{
  "source": "the supplement of paper PMC10037445",
  "key": {"RAW-Dual [1]": {"tested_on": "RAW-Dual", "experiment": "IRF Lucia reporter activity, fold change vs agonist alone; cytotoxicity flag (confluency mask): cytotoxic (confluency <70% of control); higher = enhanced IRF activity", "how_it_was_run": "(§1)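 Library stock was pin-tooled at 50 nL into 384-well plates of RAW-Dual macrophages (50,000 cells/well, DMEM), followed 1 h later by a PRR agonist, and the cells were kept at 37 °C, 5% CO2. Supernatant collected after 20 hours was read for IRF by QuantiLuc luminescence and for NF-κB by QuantiBlue absorbance at 620 nm. Reporter activity is fold change over agonist-alone wells, and a well counted as cytotoxic when its IncuCyte confluency was below 70% of agonist controls in both mask sets.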"}, "RAW-Dual [2]": {"tested_on": "RAW-Dual", "experiment": "IRF Lucia reporter activity, fold change vs agonist alone; higher = enhanced IRF activity", "conditions": "agonist: MPLA (TLR4) […]", "how_it_was_run": "as §1"}, "RAW-Dual [3]": {"tested_on": "RAW-Dual", "experiment": "IRF Lucia reporter activity, fold change vs agonist alone; cytotoxicity flag (confluency mask): not cytotoxic; higher = enhanced IRF activity", "how_it_was_run": "as §1"}, "[4]": {"conditions": "agonist: 3'3'-cGAMP (STING) 10 ug/mL"}, "[5]": {"conditions": "library stock concentration (final ~1000-fold dilution): 10 mM, cytotoxicity flag (confluency mask): not cytotoxic"}},
  "note": "“And” between values parts separate entries of the source, which are not always exact repeats. Identical values can stand only once. In all, about 2,900 compounds were measured (“IRF Lucia reporter activity, fold change vs agonist alone”: median about 0.9, highest 2% from about 2.8 on). What follows is part of a selection rich in the highest values, with near analogues and random picks from the rest.",
  "data": [
    {"smiles": "CCOC(=O)C1=C(COCCN)NC(C)=C(C(=O)OC)C1c1ccccc1Cl.O=S(=O)(O)c1ccccc1", "note": "(stereo not drawn) (library stock concentration (final ~1000-fold dilution): 10 mM)", "values": [
      {"measurement": "IRF Lucia reporter activity", "setting": "RAW-Dual [1]; [4]", "value": 1.02},
      {"measurement": "IRF Lucia reporter activity", "setting": "RAW-Dual [1]; agonist: LPS (TLR4) 0.1 ug/mL", "value": 3.19}
    ]},
    {"smiles": "CCOC(=O)C1=C(C)NC(C)=C(C(=O)OC)C1c1cccc(Cl)c1Cl", "note": "(stereo not drawn)", "values": [
      {"measurement": "IRF Lucia reporter activity", "setting": "RAW-Dual [2]; [5]", "value": 1.08}
    ]},
    {"smiles": "COC(=O)C1=C(C)NC(C)=C(C(=O)OC)C1c1ccccc1[N+](=O)[O-]", "note": "(library stock concentration (final ~1000-fold dilution): 10 mM)", "values": [
      {"measurement": "IRF Lucia reporter activity", "setting": "RAW-Dual [3]; [4]", "value": 0.606},
      {"measurement": "IRF Lucia reporter activity", "setting": "RAW-Dual [3]; agonist: LPS (TLR4) 0.1 ug/mL", "value": 0.554}
    ]},
    {"smiles": "CCOC(=O)C1=C(COCCN)NC(C)=C(C(=O)OC)C1c1ccccc1Cl", "note": "(stereo not drawn) (library stock concentration (final ~1000-fold dilution): 10 mM)", "values": [
      {"measurement": "IRF Lucia reporter activity", "setting": "RAW-Dual [1]; [4]", "value": "0.715 and 0.401"},
      {"measurement": "IRF Lucia reporter activity", "setting": "RAW-Dual [1]; agonist: LPS (TLR4) 0.1 ug/mL", "value": "2.55 and 2.72"}
    ]},
    {"smiles": "CCOC(=O)C1=C(C)NC(C)=C(C(=O)OC)C1c1cccc(Cl)c1Cl", "note": "(stereo not drawn) (library stock concentration (final ~1000-fold dilution): 10 mM)", "values": [
      {"measurement": "IRF Lucia reporter activity", "setting": "RAW-Dual [3]; [4]", "value": 1.31},
      {"measurement": "IRF Lucia reporter activity", "setting": "RAW-Dual [3]; agonist: LPS (TLR4) 0.1 ug/mL", "value": 1.17}
    ]},
    {"smiles": "Cc1cccc(Nc2nc(NC3CCCCC3N)ncc2C(N)=O)c1.Cl.Cl", "note": "(stereo not drawn) (library stock concentration (final ~1000-fold dilution): 10 mM)", "values": [
      {"measurement": "IRF Lucia reporter activity", "setting": "RAW-Dual [1]; [4]", "value": 0.0182},
      {"measurement": "IRF Lucia reporter activity", "setting": "RAW-Dual [1]; agonist: LPS (TLR4) 0.1 ug/mL", "value": 0.0241}
    ]},
    {"smiles": "CS(=O)(=O)O.Cc1ccc(N(CC2=NCCN2)c2cccc(O)c2)cc1", "values": [
      {"measurement": "IRF Lucia reporter activity", "setting": "RAW-Dual [2]; [5]", "value": 0.907}
    ]},
    {"smiles": "CS(=O)(=O)O.Cc1ccc(N(CC2=NCCN2)c2cccc(O)c2)cc1", "note": "(library stock concentration (final ~1000-fold dilution): 10 mM)", "values": [
      {"measurement": "IRF Lucia reporter activity", "setting": "RAW-Dual [3]; [4]", "value": 0.803},
      {"measurement": "IRF Lucia reporter activity", "setting": "RAW-Dual [3]; agonist: LPS (TLR4) 0.1 ug/mL", "value": 0.89}
    ]},
    {"smiles": "C[N+](C)(C)NCCC(=O)O", "values": [
      {"measurement": "IRF Lucia reporter activity", "setting": "RAW-Dual [2]; library stock concentration (final ~1000-fold dilution): 10 mM water, cytotoxicity flag (confluency mask): not cytotoxic", "value": 1.25}
    ]},
    {"smiles": "C[N+](C)(C)NCCC(=O)O", "note": "(library stock concentration (final ~1000-fold dilution): 10 mM water)", "values": [
      {"measurement": "IRF Lucia reporter activity", "setting": "RAW-Dual [3]; [4]", "value": 1.05},
      {"measurement": "IRF Lucia reporter activity", "setting": "RAW-Dual [3]; agonist: LPS (TLR4) 0.1 ug/mL", "value": 0.979}
    ]},
    {"smiles": "C[C@@H]1O[C@@H](O[C@H]2C(=O)c3c(O)cc(O)cc3O[C@@H]2c2ccc(O)cc2)[C@H](O)[C@H](O)[C@H]1O", "note": "(library stock concentration (final ~1000-fold dilution): 10 mM)", "values": [
      {"measurement": "IRF Lucia reporter activity", "setting": "RAW-Dual [3]; [4]", "value": 0.228},
      {"measurement": "IRF Lucia reporter activity", "setting": "RAW-Dual [3]; agonist: LPS (TLR4) 0.1 ug/mL", "value": 1.17}
    ]},
    {"smiles": "COc1nc2ccc(Br)cc2cc1C(c1ccccc1)C(O)(CCN(C)C)c1cccc2ccccc12.O=C(O)/C=C/C(=O)O", "note": "(stereo not drawn)", "values": [
      {"measurement": "IRF Lucia reporter activity", "setting": "RAW-Dual [2]; [5]", "value": 0.751}
    ]},
    {"smiles": "COc1nc2ccc(Br)cc2cc1C(c1ccccc1)C(O)(CCN(C)C)c1cccc2ccccc12.O=C(O)/C=C/C(=O)O", "note": "(stereo not drawn) (library stock concentration (final ~1000-fold dilution): 10 mM)", "values": [
      {"measurement": "IRF Lucia reporter activity", "setting": "RAW-Dual [3]; [4]", "value": 0.888},
      {"measurement": "IRF Lucia reporter activity", "setting": "RAW-Dual [3]; agonist: LPS (TLR4) 0.1 ug/mL", "value": 0.812}
    ]},
    {"smiles": "CC(=O)Nc1ccc(C(=O)Nc2ccccc2N)cc1", "note": "(library stock concentration (final ~1000-fold dilution): 10 mM)", "values": [
      {"measurement": "IRF Lucia reporter activity", "setting": "RAW-Dual [3]; [4]", "value": 0.557},
      {"measurement": "IRF Lucia reporter activity", "setting": "RAW-Dual [3]; agonist: LPS (TLR4) 0.1 ug/mL", "value": 0.424}
    ]},
    {"smiles": "Cc1cc(Nc2ccc(NC(=O)c3ccc(Nc4ccnc5ccccc45)cc3)cc2)nc(N)n1", "note": "(library stock concentration (final ~1000-fold dilution): 10 mM)", "values": [
      {"measurement": "IRF Lucia reporter activity", "setting": "RAW-Dual [3]; [4]", "value": 1.65},
      {"measurement": "IRF Lucia reporter activity", "setting": "RAW-Dual [3]; agonist: LPS (TLR4) 0.1 ug/mL", "value": 2.84}
    ]},
    {"smiles": "CNCc1ccc(C)c(NC(=O)c2ccc(Nc3nc(-c4ccccc4)c4ccccc4n3)cc2)c1", "values": [
      {"measurement": "IRF Lucia reporter activity", "setting": "RAW-Dual [2]; [5]", "value": 1.01}
    ]},
    {"smiles": "Cc1cc(Nc2ccc(NC(=O)c3ccc(Nc4ccnc5ccccc45)cc3)cc2)nc(N)n1", "values": [
      {"measurement": "IRF Lucia reporter activity", "setting": "RAW-Dual [2]; [5]", "value": 3.15}
    ]},
    {"smiles": "CNCc1ccc(C)c(NC(=O)c2ccc(Nc3nc(-c4ccccc4)c4ccccc4n3)cc2)c1", "note": "(library stock concentration (final ~1000-fold dilution): 10 mM)", "values": [
      {"measurement": "IRF Lucia reporter activity", "setting": "RAW-Dual [3]; [4]", "value": 0.995},
      {"measurement": "IRF Lucia reporter activity", "setting": "RAW-Dual [3]; agonist: LPS (TLR4) 0.1 ug/mL", "value": 1.04}
    ]},
    {"smiles": "CC(=O)Nc1ccc(C(=O)Nc2ccccc2N)cc1", "values": [
      {"measurement": "IRF Lucia reporter activity", "setting": "RAW-Dual [2]; [5]", "value": 0.418}
    ]},
    {"smiles": "CCN(CC)CCCC(C)Nc1c2ccc(Cl)cc2nc2ccc(OC)cc12.Cl.Cl", "note": "(stereo not drawn) (library stock concentration (final ~1000-fold dilution): 10 mM)", "values": [
      {"measurement": "IRF Lucia reporter activity", "setting": "RAW-Dual [1]; [4]", "value": 0.643},
      {"measurement": "IRF Lucia reporter activity", "setting": "RAW-Dual [1]; agonist: LPS (TLR4) 0.1 ug/mL", "value": 0.0599}
    ]},
    {"smiles": "CCN(CC)CCCC(C)Nc1c2ccc(Cl)cc2nc2ccc(OC)cc12.Cl.Cl", "note": "(stereo not drawn)", "values": [
      {"measurement": "IRF Lucia reporter activity", "setting": "RAW-Dual [2]; library stock concentration (final ~1000-fold dilution): 10 mM, cytotoxicity flag (confluency mask): cytotoxic (confluency <70% of control)", "value": 0.84}
    ]},
    {"smiles": "C/C(O)=C(\\C#N)C(=O)Nc1ccc(C(F)(F)F)cc1", "values": [
      {"measurement": "IRF Lucia reporter activity", "setting": "RAW-Dual [2]; [5]", "value": 1.97}
    ]},
    {"smiles": "CC(=O)Oc1cc(C(F)(F)F)ccc1C(=O)O", "note": "(library stock concentration (final ~1000-fold dilution): 10 mM)", "values": [
      {"measurement": "IRF Lucia reporter activity", "setting": "RAW-Dual [3]; [4]", "value": 1.03},
      {"measurement": "IRF Lucia reporter activity", "setting": "RAW-Dual [3]; agonist: LPS (TLR4) 0.1 ug/mL", "value": 0.337}
    ]},
    {"smiles": "CC(=O)Oc1cc(C(F)(F)F)ccc1C(=O)O", "values": [
      {"measurement": "IRF Lucia reporter activity", "setting": "RAW-Dual [2]; [5]", "value": 1.04}
    ]},
    {"smiles": "Cc1oncc1C(=O)Nc1ccc(C(F)(F)F)cc1", "values": [
      {"measurement": "IRF Lucia reporter activity", "setting": "RAW-Dual [2]; [5]", "value": 1.62}
    ]},
    {"smiles": "C/C(O)=C(\\C#N)C(=O)Nc1ccc(C(F)(F)F)cc1", "note": "(library stock concentration (final ~1000-fold dilution): 10 mM)", "values": [
      {"measurement": "IRF Lucia reporter activity", "setting": "RAW-Dual [3]; [4]", "value": 1.69},
      {"measurement": "IRF Lucia reporter activity", "setting": "RAW-Dual [3]; agonist: LPS (TLR4) 0.1 ug/mL", "value": 3.04}
    ]},
    {"smiles": "Cc1oncc1C(=O)Nc1ccc(C(F)(F)F)cc1", "note": "(library stock concentration (final ~1000-fold dilution): 10 mM)", "values": [
      {"measurement": "IRF Lucia reporter activity", "setting": "RAW-Dual [3]; [4]", "value": 1.08},
      {"measurement": "IRF Lucia reporter activity", "setting": "RAW-Dual [3]; agonist: LPS (TLR4) 0.1 ug/mL", "value": 1.39}
    ]}
  ]
}
